# Structures can show the parent of a compound that is named as a salt. ± gives the standard deviation of the averaged measurements.
# Test system: E. coli TESEC Alr+ wild-type control
# Assay: growth (OD600 after 10 h); higher = more growth (less inhibition)
# Conditions: compound 0.1 mM; raw OD600 reference: median of DMSO wells 0.49, cell-free background 0.052
# Experimental: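 TESEC Mtb Alr E. coli (ΔaraC ΔtolC ΔentC Δalr ΔdadX, arabinose-inducible Mtb Alr) or the Alr+ wild-type control strain, grown in defined M9-fructose medium without D-alanine in 96-well plates with Prestwick library compounds at 0.1 mM and 1% DMSO. Low Alr induction is 0.1 µM arabinose and high induction is 10 mM arabinose.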
row,SMILES,growth
1,COc1ccc(C[C@@H]2c3cc(OC)c(OC)cc3CC[N@+]2(C)CCC(=O)OCCCCCOC(=O)CC[N@@+]2(C)CCc3cc(OC)c(OC)cc3[C@H]2Cc2ccc(OC)c(OC)c2)cc1OC [Cisatracurium besylate],0.497 ± 0.054
2,CCN(CC)C(=O)/C(C#N)=C/c1cc(O)c(O)c([N+](=O)[O-])c1 [Entacapone],0.144 ± 0.02
3,CC(C(=O)O)c1cccc(Oc2ccccc2)c1 (stereo not given) [Fenoprofen calcium salt dihydrate],0.489 ± 0.089
4,Clc1ccc(Cn2c(CN3CCCC3)nc3ccccc32)cc1 [Clemizole hydrochloride],0.452 ± 0.049
5,CC(C)(C)NC(=O)[C@@H]1C[C@@H]2CCCC[C@@H]2CN1C[C@@H](O)[C@H](Cc1ccccc1)NC(=O)[C@H](CC(N)=O)NC(=O)c1ccc2ccccc2n1 [Saquinavir mesylate],0.0807 ± 0.0042
6,CCSc1ccc2c(c1)N(CCCN1CCN(C)CC1)c1ccccc1S2 [Thiethylperazine dimalate],0.0499 ± 0.0032
7,CN(C)CC/C=C1/c2ccccc2Sc2ccc(Cl)cc21 [Chlorprothixene hydrochloride],0.157 ± 0.12
8,CN(C(=O)C(Cl)Cl)c1ccc(OC(=O)c2ccco2)cc1 [Diloxanide furoate],0.609 ± 0.087
9,CC(C)C(=O)Nc1ccc([N+](=O)[O-])c(C(F)(F)F)c1 [Flutamide],0.506 ± 0.0074
10,CCc1nn(CCCN2CCN(c3cccc(Cl)c3)CC2)c(=O)n1CCOc1ccccc1 [Nefazodone HCl],0.0504 ± 0.00067
11,COC(=O)C1=C(C)NC(C)=C(C(=O)OC)C1c1ccccc1[N+](=O)[O-] [Nifedipine],0.447 ± 0.017
12,CN1CCCC(n2nc(Cc3ccc(Cl)cc3)c3ccccc3c2=O)CC1 (stereo not given) [Azelastine HCl],0.472 ± 0.021
13,CCCC(CCC)C(=O)O [Valproic acid],0.478 ± 0.035
14,O=C1OC(CN2CCOCC2)CN1/N=C/c1ccc([N+](=O)[O-])o1 (stereo not given) [Furaltadone hydrochloride],0.05647 ± 0.00045
15,CC[N+](C)(CC)CCC[n+]1c(-c2ccccc2)c2cc(N)ccc2c2ccc(N)cc21 [Propidium iodide],0.0675 ± 0.0008
16,Cc1cccc(C)c1NC(=O)CN1CCN(CCCC(c2ccc(F)cc2)c2ccc(F)cc2)CC1 [Lidoflazine],0.563 ± 0.013
17,CCN(CC)CCNC(=O)c1ccc(N)cc1 [Procainamide hydrochloride],0.634 ± 0.046
18,O=C1c2c(O)ccc(O)c2C(=O)c2c(NCCNCCO)ccc(NCCNCCO)c21 [Mitoxantrone dihydrochloride],0.259 ± 0.051
19,CCCCC1=NC2(CCCC2)C(=O)N1Cc1ccc(-c2ccccc2-c2nnn[nH]2)cc1 [Irbesartan],0.528 ± 0.12
20,C[C@H]1[C@H](NC(=O)/C(=N\OC(C)(C)C(=O)O)c2csc(N)n2)C(=O)N1S(=O)(=O)O [Aztreonam],0.385 ± 0.016

row,SMILES,growth
1,Clc1ccccc1CN1CCc2sccc2C1 [Ticlopidine hydrochloride],0.429 ± 0.015
2,CCOC(=O)[C@H](CCc1ccccc1)N[C@@H](C)C(=O)N1[C@H](C(=O)O)C[C@@H]2CCC[C@@H]21 [Ramipril],0.586 ± 0.011
3,Cc1cc(C(=O)NNCc2ccccc2)no1 [Isocarboxazid],0.463 ± 0.036
4,O=C(NCCN1CCOCC1)c1ccc(Cl)cc1 [Moclobemide],0.615 ± 0.038
5,Nc1nc(Cl)nc2c1ncn2[C@H]1C[C@H](O)[C@@H](CO)O1 [Cladribine],0.577 ± 0.12
6,CN1CC2c3ccccc3Oc3ccc(Cl)cc3C2C1 (stereo not given) [Asenapine maleate],0.44 ± 0.01
7,Cn1c(=O)c2[nH]cnc2n(C)c1=O [Aminophylline],0.513 ± 0.08
8,CCn1nc(C(=O)O)c(=O)c2cc3c(cc21)OCO3 [Cinoxacin],0.0852 ± 0.0034
9,Cc1cc2c(s1)Nc1ccccc1N=C2N1CCN(C)CC1 [Olanzapine],0.502 ± 0.029
10,Cn1c(=O)c2c(ncn2CC2OCCO2)n(C)c1=O [Doxofylline],0.475 ± 0.076
11,CC(=O)O[C@H]1C(=O)[C@@]2(C)[C@H]([C@H](OC(=O)c3ccccc3)[C@]3(O)C[C@H](OC(=O)[C@H](O)[C@@H](NC(=O)c4ccccc4)c4ccccc4)C(C)=C1C3(C)C)[C@]1(OC(C)=O)CO[C@@H]1C[C@@H]2O [Paclitaxel],0.554 ± 0.03
12,CCOC(=O)[N-]c1c[n+](N2CCOCC2)no1 [Molsidomine],0.562 ± 0.037
13,O=C(O)c1ccccc1Nc1cccc(C(F)(F)F)c1 [Flufenamic acid],0.114 ± 0.0046
14,"O=C1C(O)=C(O)C(=O)C(O)=C1O [Tetrahydroxy-1,4-quinone hydrate]",0.5 ± 0.021
15,COCCCC/C(=N\OCCN)c1ccc(C(F)(F)F)cc1 [Fluvoxamine maleate],0.518 ± 0.051
16,C=CCc1ccccc1OCC(O)CNC(C)C (stereo not given) [Alprenolol hydrochloride],0.446 ± 0.015
17,Cn1nnc2c(C(N)=O)ncn2c1=O [Temozolomide],0.539 ± 0.076
18,NC(=O)c1cccnc1 [Nicotinamide],0.509 ± 0.11
19,Cc1onc(-c2c(Cl)cccc2Cl)c1C(=O)N[C@@H]1C(=O)N2[C@@H]1SC(C)(C)[C@@H]2C(=O)O [Dicloxacillin sodium salt hydrate],0.516 ± 0.11
20,CCCCc1cc2ccccc2c(OCCN(C)C)n1 [Dimethisoquin hydrochloride],0.444 ± 0.022
